About 10,000 (2.8%) of roughly 360,000 compounds were called active. Roughly 4% stayed inconclusive and do not appear here. This is one part of a sample in which actives are shown more often than they occur. Calls follow the shape of the dose curve; as a rule, active = well fitted inhibition curve with a large enough effect; inconclusive = small, poorly fitted or top-dose-only effect; inactive = flat fitted curve, though single readings scatter. Where a structure was tested more than once in an assay, its records may differ in their call.
% is scaled to controls: 0 for no effect and ±100 for the full control effect; potency is read from the fitted curve at half-maximal effect.

Serine/threonine-protein kinase PLK1 (Homo sapiens), sequence (P53350 whole entry, looked up, the tested form may be a part): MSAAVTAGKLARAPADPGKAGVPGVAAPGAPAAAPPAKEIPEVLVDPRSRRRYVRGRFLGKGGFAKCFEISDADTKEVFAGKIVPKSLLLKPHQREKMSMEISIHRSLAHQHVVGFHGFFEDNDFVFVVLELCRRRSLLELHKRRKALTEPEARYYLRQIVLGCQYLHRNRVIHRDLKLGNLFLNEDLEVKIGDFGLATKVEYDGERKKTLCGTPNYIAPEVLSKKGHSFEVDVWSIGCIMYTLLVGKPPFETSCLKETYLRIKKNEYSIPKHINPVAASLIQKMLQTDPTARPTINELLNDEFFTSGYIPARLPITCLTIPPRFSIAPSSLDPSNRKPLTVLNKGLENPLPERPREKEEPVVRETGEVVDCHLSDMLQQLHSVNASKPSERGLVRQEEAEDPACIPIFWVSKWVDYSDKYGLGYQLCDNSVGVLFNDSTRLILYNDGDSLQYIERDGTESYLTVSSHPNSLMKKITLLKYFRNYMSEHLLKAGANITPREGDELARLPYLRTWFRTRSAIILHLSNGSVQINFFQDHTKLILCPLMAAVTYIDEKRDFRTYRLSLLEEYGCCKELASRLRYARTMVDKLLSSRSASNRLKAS

This assay addresses Serine/threonine-protein kinase PLK1 (Homo sapiens) (UniProt P53350). The assay can be described thus: qHTS for Inhibitors of PLK1-PDB (polo-like kinase 1 - polo-box domain): Primary Screen. Also: nearly all actives have a fitted effect of over 65% in size. As to max response, negative = inhibition: series mostly up to about 57 µM. To be noted: Plk1 PBD binding of FITC phosphopeptide, fluorescence polarization. From the text:
The polo-like kinase 1 (Plk1) is a member of a conserved subfamily of serine / threonine protein kinases that plays a pivotal roles in cell proliferation. It has a C-terminal non-catalytic region called the polo-box domain (PBD) that plays a crucial role in the subcellular localization of the Plk1. […] Furthermore, depletion of the overexpressed Plk1 by RNAi efficiently induces apoptotic cell death in cancer and reduces tumor growth in mouse xenograft models. Thus, targeting Plk1 is an appealing strategy for anti-cancer therapy. Therefore, this project aimed to screen the Molecular Libraries Small Molecule Repository (MLSMR) using a novel approach to find inhibitors that target the Plk1 PBD instead of the conventional N-terminal catalytic domain. This project employed a fluorescence polarization (FP) assay using a FITC-conjugated phospho-9-mer (p-9-mer) peptide and purified human Plk1 PBD protein. The identified small molecule inhibitors of Plk1 PBD can then further be developed into useful tools for biomedical and clinical research that complements or replaces current relevant disease therapy. NIH Chemical Genomics Center [NCGC] NIH Molecular Libraries Probe Centers Network [MLPCN] MLPCN Grant: MH100728 Assay Submitter (PI): Kyung Lee, NCI
Four microliter of 25 nM FITC-p-9-mer + 60 nM Plk1 PBD in buffer solution (final concentrations 25 nM and 60 nM respectively) or 4 uL of 25 nM FITC-p-9-mer (final concentration 25 nM) in buffer will be dispensed into a 1,536 Greiner medium-binding black solid plate. Small molecules at final concentrations of 18 nM to 57 uM and positive control phospho-9-mer (sequence: Ac-PPLHSpTAI-NH2) at final concentrations 26 nM to 57 uM and phospho-13-mer (sequence: Ac-[…]pTAI-NH2) at final concentrations of 1 nM to 2.3 uM will be pin-transferred (23 nL) to the plate via a Kalypsys pin-tool robotics equipped with a 1,536-pin array. The reaction plate will be centrifuged for 1 min at 1000 rpm and incubated at room temperature for 10 min. The FITC fluorescence signals will be read using the PerkinElmer ViewLux plate reader at 480 / 20 nm excitation and 540 / 20 nm S and P polarization emission wavelengths. Reagent bottles will be kept submerged into 4 °C recirculating chiller bath and all liquid lines will be covered with aluminum foil to minimize degradation. Library plates will be screened starting from the lowest to the highest concentrations to minimize compound carryover. Vehicle only plates, with DMSO being pin-transferred instead of compound solutions, will be included regularly throughout the screen to record any systematic shifts in assay signal.
(In general: In qHTS, concentration-response curves come from the screen itself.)
On to `CCc1ccc(N(C(=O)c2csnn2)C(C(=O)NC2CCCCC2)c2ccncc2)cc1` (configuration not stated), for which the max response, negative = inhibition was -3.61% (inactive).
On to `Cc1cccc(N2C(=O)SC(SC(=Nc3ccccc3)Nc3ccccc3)C2=O)c1` (configuration not stated), for which the Potency was 15 µM (active).
With `Cc1ccc(C(=O)c2c(NC(=O)c3ccccc3)sc(C)c2C)cc1`, the Potency was 11.9 µM (active).
Consider `Cn1c(=O)oc2cc(S(=O)(=O)NCCC(=O)NCc3ccccc3Cl)ccc21`, for which the Potency was 23.8 µM (active).
On to `COc1ccc(N2C(=O)CNC2=S)cc1`, for which the max response, negative = inhibition was 0.339% (inactive).
On the same count and under the same terms, for `CCc1oc(-c2ccc(OC)cc2)c(C(=O)OCCCCCO)c1C(C)OCCO` (configuration not stated) the value was -3.22% (inactive).
Consider `COc1cccc2cc(-c3cc(=O)oc4cc(C)c(O)cc34)oc12`, for which the max response, negative = inhibition is -14.5% (inactive).
The same measure, in the same setting: for `O=C(NNC(=S)Nc1ccc(Br)cc1Cl)c1ccco1` the value was -12.7% (inactive); for `CCn1c(Cc2ccccc2)nnc1SCc1nc2ccccc2c(=O)[nH]1`, -5.5% (inactive).
`CC(=O)N1CCN(Cc2cc(=O)oc3cc(C)ccc23)CC1`: the max response, negative = inhibition was -2.03% (inactive).
For the compound `Cc1nn2c(c1-c1ccccc1)N=C(c1ccco1)CC2c1ccccc1` (configuration not stated), the Potency was 42.3 µM (active) and the max response, negative = inhibition was 2.38% (inactive).
For `CCc1nc2c(OCc3ccc(C(F)(F)F)cc3)cccn2c1N(C)C(=O)CC(C)C`, the max response, negative = inhibition was 0.499% (inactive).
In the case of `COc1ccc2[nH]c(=S)cc(C)c2c1`, the Potency was 4.74 µM (active).
With `CC(C)(C)c1nnc(NC(=O)C2c3ccccc3Oc3ccccc32)s1`, the Potency was 2.67 µM (active).
As to `OC(c1ccc(Cl)c(F)c1)c1ncc(-c2ccccc2Cl)[nH]1` (configuration not stated), the max response, negative = inhibition is 3.86% (inactive).
Still for that read-out and setting: with `O=C(C(=O)N1CCN(c2ccccc2)CC1)c1ccc2c(c1)OCO2` the figure was -10.2% (inactive).
Still for that read-out and setting: for `CC(=O)Nc1ccc(S(=O)(=O)Nc2ccc(N3CCCCC3)cc2)cc1` the value was -2.92% (inactive).
As for `COc1ccc(-c2cc(=O)oc3cc(OCC(=O)N[C@@H](Cc4c[nH]c5ccccc45)C(=O)O)ccc23)cc1`, the max response, negative = inhibition was -6.27% (inactive).
For the compound `O=C1CSC(=S)N1/N=C/c1ccc(O)c([N+](=O)[O-])c1`, the Potency was 23.8 µM (active).
For `Cc1ccc(S(=O)(=O)N2CC(=O)Nc3ccccc32)cc1C`, the max response, negative = inhibition is -4.98% (inactive).
Same read-out and setting: with `O=C(NCc1cccnc1)c1cc(C2CCCCN2C(=O)CCc2ccccc2)on1` (configuration not stated) the figure was -11.3% (inactive); with `COc1ccccc1Cc1c(-c2ccc(Cl)cc2)nc2c3ccccc3ccn12`, -5.7% (inactive); with `CN(C)CCN1CCN(c2cc(-c3cccc(Cl)c3)nc3ccnn23)CC1`, -12.4% (inactive).
For the compound `Cc1ccc(S(=O)(=O)N2[C@@H](c3ccc(Br)cc3)C(C(=O)O)=C[C@H]2CC2CCCC2)cc1`, the Potency was 23.8 µM (active).
As for `O=C(COc1ccc(S(=O)(=O)N2CCCC2)cc1[N+](=O)[O-])N1CCCCC1`, the max response, negative = inhibition is 0.94% (inactive).
Turning to `O=S(=O)(NC(=S)Nc1ccccc1)c1ccc(F)cc1`, the Potency is 23.8 µM (active).
Regarding `C=CCOc1ccccc1CNn1c(C)n[nH]c1=S`, the max response, negative = inhibition is -12.8% (inactive).
Still for that read-out and setting: for `OC(c1ccccc1)(c1ccccc1)C1CCN(CCCOc2ccccc2)CC1` the value was 0.305% (inactive); for `Cc1ccc(C)c(C(O)c2ncc(-c3cccc4ccccc34)[nH]2)c1` (configuration not stated), -3.49% (inactive).
Regarding `O=C(NCc1cccs1)c1ccc(Br)o1`, the max response, negative = inhibition was -4.89% (inactive).
Consider `O=C(NCCN1CCOCC1)C1CCN(S(=O)(=O)c2ccccc2)CC1`, for which the max response, negative = inhibition is 1.1% (inactive).
Still for that read-out and setting: with `CSc1ncnc2c1ncn2CCCNCC(C)c1ccccc1` (configuration not stated) the figure was 1.77% (inactive).
Still for that read-out and setting: with `CC(=O)N1CCc2c(sc(NC(=O)CCS(=O)(=O)c3ccccc3)c2C#N)C1` the figure was -11.3% (inactive).
As for `Cc1cc2c(cc1C)N1C(=O)c3cc4ccccc4cc3NC(=O)C1C(=O)N2` (configuration not stated), the max response, negative = inhibition was -4.16% (inactive).
The same measure, in the same setting: with `COc1cc(NC(=O)c2cc(-c3ccc(F)cc3OC(C)C)n[nH]2)cc(OC)c1OC` the figure was -10.2% (inactive).
As to `COc1ccc(-n2cc(-c3ccccc3)c3c(=S)nc[nH]c32)cc1`, the max response, negative = inhibition was -12.3% (inactive).
Regarding `O=C(CN1C(=O)NC2(CCc3ccccc32)C1=O)NC1CCCCC1` (configuration not stated), the max response, negative = inhibition was 2.51% (inactive).
For the compound `COc1ccc(/C=N/N=C2/C(=O)Nc3ccccc32)cc1O`, the Potency is 23.8 µM (active).
Consider `COc1ccc(-c2cc(NC=O)c3ncc(-c4cc(OC)c(OC)c(OC)c4)n3c2)c(OC)c1`, for which the max response, negative = inhibition was -18.1% (inactive).
On the same count and under the same terms, with `Cc1cccc(N2C(=O)c3ccc(C(=O)Nc4cccc(C(=O)O)c4)cc3C2=O)c1` the figure was 2.25% (inactive).
The same measure, in the same setting: with `Cc1ccsc1/C=N/n1c(=S)[nH]nc(C)c1=O` the figure was -9.18% (inactive).
Still for that read-out and setting: with `CC1(C(=O)Nc2ccc3c(c2)OCCO3)CN(S(C)(=O)=O)CC(=O)N1Cc1cccc(F)c1` (configuration not stated) the figure was -14.7% (inactive).
Turning to `Oc1ccc2ccc3cccc[n+]3c2c1`, the Potency is 4.74 µM (active).
In the case of `Cn1c(Cn2nnc3ccccc32)nnc1SCC(=O)c1ccccc1F`, the max response, negative = inhibition was -9.05% (inactive).
Still for that read-out and setting: with `COc1ccc(-c2csc(Nc3cccc(C)n3)n2)cc1OC` the figure was 8.19% (inactive); with `CCNCCC(=O)N1c2ccccc2Sc2ccc(NC(=O)OCC)cc21`, 4.19% (inactive).
Regarding `O=C(c1ccc(Oc2ccc(Cl)cc2)c([N+](=O)[O-])c1)N1CCCC1`, the max response, negative = inhibition was -8.04% (inactive).
Still for that read-out and setting: for `Nc1ncnc2c1ncn2[C@@H]1O[C@H](C(=O)N2CCCN(Cc3ccccc3F)CC2)[C@@H](O)[C@H]1O` the value was -0.717% (inactive); for `O=c1[nH]c2ccccc2s1`, -9.39% (inactive); for `CC1Cc2ccccc2N1C(=O)CSc1nnc(-c2ccc(S(=O)(=O)N3CCCC3)cc2)n1C` (configuration not stated), -7.29% (inactive).
Same read-out and setting: with `COC(=O)c1ccc(NC(=S)NN2CCOCC2)cc1` the figure was -1.75% (inactive); with `Nc1nc(Sc2ncccc2[N+](=O)[O-])n[nH]1`, 4.21% (inactive).
On to `COc1cccc(-c2ccc3c(c2)N(Cc2ccccc2OC)C(=O)C(C)S3)c1` (configuration not stated), for which the max response, negative = inhibition was 0.113% (inactive).
The same measure, in the same setting: with `CC(=O)NS(=O)(=O)c1ccc(NC(=S)NC(=O)C(C)(C)C)cc1` the figure was -8.92% (inactive); with `CC[C@@H](C)[C@H](NC(=O)CCc1c(C)c2cc3c4c(oc3c(C)c2oc1=O)CCCC4)C(=O)O`, -24% (inactive).
The same measure, in the same setting: for `O=S1(=O)CC(N2CCSCC2)CN1Cc1cn(Cc2cccc(Cl)c2)nn1` (configuration not stated) the value was 1.2% (inactive).

For the origin of these results see PubChem BioAssay AID720504 (National Center for Advancing Translational Sciences (NCATS), 2013).
